{
  "source": "PubChem BioAssay AID463193",
  "about": "(University of Pittsburgh Molecular Library Screening Center, 2010)",
  "note": "The campaign covered roughly 190,000 compounds. About 1,900 (1%) were called active.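 How the source made its calls: active means percentage of spot-positive cells more than 3 SD above its plate mean, without a fluorescence outlier flag or 80% toxicity; inconclusive means no clear call, values can overlap the other calls; inactive means the rest.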 The list comes from a sample in which actives are over-represented; it also holds similar structures and randomly drawn compounds.",
  "data": [
    {"assay": "autophagy modulators in MEF cells, primary screen, imaging, high-content, MEF GFP-LC3 (AID 463193);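 on % cells with GFP-LC3 spots: spot-positive cell cutoff set from DMSO-treated cells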;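 on toxicity: cell loss after 18 h compound exposure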", "details": "MEF GFP-LC3 puncta imaging, at 10 µM; % cells with GFP-LC3 spots: stronger effect = higher value; toxicity: measured here: cell loss, nuclei count", "units": {"toxicity": "%"}, "values": [
      {"compound": "Nc1nc(SCC(=O)N2CCN(S(=O)(=O)c3ccc(Cl)cc3)CC2)n[nH]1", "% cells with GFP-LC3 spots": "1.97% (inactive)", "toxicity": -0.836},
      {"compound": "O=C(/C=C/c1ccc(Cl)cc1)Nc1ccc(Br)cn1", "% cells with GFP-LC3 spots": "20.4% (inactive)", "toxicity": 30.5},
      {"compound": "CCCc1nc(NCc2ccc3c(c2)OCO3)c2nnn(Cc3ccccc3Cl)c2n1", "% cells with GFP-LC3 spots": "15.7% (active)", "toxicity": 5},
      {"compound": "Cc1ccc(NC(=O)c2ccccn2)cc1S(=O)(=O)N1CCOCC1", "% cells with GFP-LC3 spots": "7.19% (inactive)", "toxicity": 21.1},
      {"compound": "COc1cccc(CNC(=O)CCC2CCCN(C(=O)c3cc(C)[nH]n3)C2)c1", "note": "(stereo not given)", "% cells with GFP-LC3 spots": "0.272% (inactive)", "toxicity": -19.2},
      {"compound": "CN(c1ccc2nc3ccccc3c(=O)n2n1)C1CCCCC1", "% cells with GFP-LC3 spots": "14.8% (inactive)", "toxicity": 11.6},
      {"compound": "COc1ccc(/C=C/C(=O)NC(=S)NN2CCCCC2c2cccnc2)cc1", "note": "(stereo not given)", "% cells with GFP-LC3 spots": "2.8% (inactive)", "toxicity": 2.51},
      {"compound": "CCc1ccc2c(c1)cc(CN(C(=S)Nc1ccccc1Cl)C1CC1)c1nnnn12", "% cells with GFP-LC3 spots": "19.7% (active)", "toxicity": 11.8},
      {"compound": "CCNC(=S)N(CCc1c(C)[nH]c2ccc(C)cc12)Cc1ccco1", "% cells with GFP-LC3 spots": "19.1% (active)", "toxicity": 0.117},
      {"compound": "O=C(Cn1cc2c(n1)CCCCC2)NCCN1CCOCC1", "% cells with GFP-LC3 spots": "5.99% (inactive)", "toxicity": -2.07},
      {"compound": "COc1ccc(N2CCN(C(c3cc4ccc(C)cc4[nH]c3=O)c3nnnn3C3CCCC3)CC2)cc1", "note": "(stereo not given)", "% cells with GFP-LC3 spots": "5.85% (inactive)", "toxicity": -3.74},
      {"compound": "COc1ccc(CN(C)Cc2nc3cc(OC)c(OC)cc3c(=O)[nH]2)c(OC)c1", "% cells with GFP-LC3 spots": "25% (inactive)", "toxicity": -8.88},
      {"compound": "CCC(CC)NC(=O)CSc1nnc(-c2c[nH]c3ccccc23)o1", "% cells with GFP-LC3 spots": "15.7% (inactive)", "toxicity": 28.2},
      {"compound": "COc1cccc(CN(C)CC(=O)Nc2sc3c(c2C#N)CCC3)c1", "% cells with GFP-LC3 spots": "6.72% (inactive)", "toxicity": -31.4},
      {"compound": "Cc1ccc(-n2c(C)cc(/C=N/Nc3ccc([N+](=O)[O-])cn3)c2C)c(C)c1", "% cells with GFP-LC3 spots": "52% (active)", "toxicity": -31.7},
      {"compound": "Nc1[nH]c(=S)nc2nc(-c3ccccc3)c(-c3ccccc3)nc12", "% cells with GFP-LC3 spots": "14.2% (inactive)", "toxicity": 22.7},
      {"compound": "CCc1cccc(NC(=O)CCC(=O)O)c1", "% cells with GFP-LC3 spots": "4.04% (inactive)", "toxicity": 8.61},
      {"compound": "COc1ccc(C(=O)NC(=S)Nc2ccc(N3CCCC3)cc2)cc1OC", "% cells with GFP-LC3 spots": "2.21% (inactive)", "toxicity": 8.63},
      {"compound": "Cc1ccc(NC(=O)CN2CCCCC2)c2c1CC(C)(C)O2", "% cells with GFP-LC3 spots": "4.85% (inactive)", "toxicity": -23.6},
      {"compound": "CCSc1nc(C)nc2c1oc1ccccc12", "% cells with GFP-LC3 spots": "7.02% (inactive)", "toxicity": 8.62},
      {"compound": "COc1ccc(C2CC(c3ccc(Cl)cc3Cl)Nc3nc(N)nn32)cc1OC", "note": "(stereo not given)", "% cells with GFP-LC3 spots": "14.3% (active)", "toxicity": 1.79},
      {"compound": "CN(C)S(=O)(=O)c1ccc2oc(SCC(=O)Nc3ccccc3F)nc2c1", "% cells with GFP-LC3 spots": "0.884% (inactive)", "toxicity": -4.66},
      {"compound": "COc1ccc(N2CCN(c3ccc([N+](=O)[O-])cc3Cl)CC2)cc1", "% cells with GFP-LC3 spots": "3.9% (inactive)", "toxicity": 14.4},
      {"compound": "O=C(CSc1nc(-c2ccco2)cc(C(F)(F)F)n1)NCc1cccs1", "% cells with GFP-LC3 spots": "11.9% (active)", "toxicity": 19.8},
      {"compound": "O=C(NCc1ccco1)c1nn2cccnc2c1Cl", "% cells with GFP-LC3 spots": "2.07% (inactive)", "toxicity": -10.5},
      {"compound": "Cc1ccc(Nc2nnc(SCc3ccccc3)s2)cc1", "% cells with GFP-LC3 spots": "12.4% (inactive)", "toxicity": -2.65},
      {"compound": "CC(=O)NC1=NN(C(C)=O)C(C)(c2ccc(Cl)s2)S1", "note": "(stereo not given)", "% cells with GFP-LC3 spots": "21.9% (active)", "toxicity": 54.1},
      {"compound": "COc1cc2c(cc1OC)CC1(CCCCC1)N=C2", "% cells with GFP-LC3 spots": "0.564% (inactive)", "toxicity": -2.01},
      {"compound": "COc1ccc(-n2ncc3c(N4CCCc5ccccc54)ncnc32)cc1", "% cells with GFP-LC3 spots": "7.91% (inactive)", "toxicity": 7.86},
      {"compound": "CCCCS(=O)c1snnc1C", "note": "(stereo not given)", "% cells with GFP-LC3 spots": "3.68% (inactive)", "toxicity": 1.95},
      {"compound": "CCOCCCNC(=O)C(NC(=O)c1ccc(=O)[nH]c1)c1ccc(C)cc1", "note": "(stereo not given)", "% cells with GFP-LC3 spots": "3.93% (inactive)", "toxicity": -0.266},
      {"compound": "Cc1cccc(C(=O)N2CCc3c([nH]c4ccccc34)C2CC(C)C)n1", "note": "(stereo not given)", "% cells with GFP-LC3 spots": "11% (inactive)", "toxicity": -2.26},
      {"compound": "CSc1ccc(CCNC(=O)C2CCN(c3nnc(-n4cccc4)s3)CC2)cc1", "% cells with GFP-LC3 spots": "4.67% (inactive)", "toxicity": 3.56},
      {"compound": "COC(=O)c1sc(N)c(C(=O)OC)c1COC(=O)CNS(=O)(=O)c1ccc(C)cc1", "% cells with GFP-LC3 spots": "2.17% (inactive)", "toxicity": -4.43},
      {"compound": "COCCNC(=O)Cn1cc2c(n1)CCCCC2", "% cells with GFP-LC3 spots": "4.61% (inactive)", "toxicity": -6.66},
      {"compound": "COc1ccc(CCNC(=O)CCn2c(=O)oc3ccccc32)cc1OC", "% cells with GFP-LC3 spots": "4.11% (inactive)", "toxicity": -1.63},
      {"compound": "O=C(CCl)N(Cc1cccc([N+](=O)[O-])c1)c1cccc(Cl)c1", "% cells with GFP-LC3 spots": "60.8% (active)", "toxicity": 58.5},
      {"compound": "COc1ccc(CN2CN(C3CCCC3)CSC2=S)cc1", "% cells with GFP-LC3 spots": "6.4% (inactive)", "toxicity": -8.41},
      {"compound": "CCOc1ccccc1C(=O)NCc1ccco1", "% cells with GFP-LC3 spots": "3.98% (inactive)", "toxicity": -2.98},
      {"compound": "O=C(CN(c1ccccc1)S(=O)(=O)c1ccc(Cl)cc1)Nc1ccccc1C(=O)N1CCCC1", "% cells with GFP-LC3 spots": "9.32% (inactive)", "toxicity": 0.638}
    ]}
  ]
}
